A selection: hits, their analogues and other compounds. The true share with any hit is near 3.5%.
UGM FP inh: Mtb UDP-galactopyranose mutase inhibition | purified UGM, fluorescence polarization probe displacement | inhibition, % at 10 µM | hit rate 0.06% among 320,000; in the data active = inhibition above about 10%, passing the limit was not always enough
GDH-TPI counter-1: inhibits GDH-TPI coupling enzymes, artifact for Mtb FBA screen; GDH-TPI coupled enzyme counterscreen, NADH absorbance; inhibition, % at 4.8 µM; hit rate 1.2% among 360,000; in the data active = inhibition above about 30%;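 also: 0% = DMSO wells and 100% = wells lacking the enzyme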
Rv3671c protease: inhibitors of M. tuberculosis serine protease Rv3671c | inhibition, % at 5.96 µM | P9WHR9 | hit rate 0.048% among 320,000; in the data active = inhibition above about 38%;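 also: extracellular domain of Rv3671c used as enzyme; 0% = enzyme with DMSO and 100% = no enzyme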
FBA Mtb inh: inhibitors of M. tuberculosis fructose-bisphosphate aldolase; P9WQA3; purified M. tuberculosis FBA, fluorescence read-out; inhibition, % at 1 µM; hit rate 2.3% among 360,000; AID 588726;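 also: 0% = vehicle and 100% = reference inhibitor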
Target sequence (P9WQA3 whole entry, looked up): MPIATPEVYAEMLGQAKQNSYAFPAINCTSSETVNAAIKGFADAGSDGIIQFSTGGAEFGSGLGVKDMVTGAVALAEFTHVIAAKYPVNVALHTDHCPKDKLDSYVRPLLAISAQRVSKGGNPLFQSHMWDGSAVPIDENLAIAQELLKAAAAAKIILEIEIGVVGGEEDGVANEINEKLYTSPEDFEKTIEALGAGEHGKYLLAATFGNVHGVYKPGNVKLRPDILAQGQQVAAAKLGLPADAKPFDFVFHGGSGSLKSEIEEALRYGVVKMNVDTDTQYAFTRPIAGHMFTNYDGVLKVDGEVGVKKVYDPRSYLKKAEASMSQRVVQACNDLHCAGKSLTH
Mtb FBA inh conf: confirmation of M. tuberculosis fructose-bisphosphate aldolase inhibitors | shares compounds with FBA Mtb inh | purified M. tuberculosis FBA, fluorescence read-out | inhibition, % at 1 µM | hit rate 78% among 5,600 | AID 651616;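 also: 0% = vehicle wells and 100% = reference inhibitor wells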
GDH-TPI counter-2: counter-screen for M. tuberculosis FBA inhibitors: GDH-TPI coupled enzyme inhibition | shares compounds with FBA Mtb inh | GDH-TPI coupled enzyme counterscreen, fluorescence | inhibition, % at 1 µM | hit rate 81% among 5,600 | AID 652141; in the data active = inhibition above about 10%
* hit, by the source's call; . = no result given; + = active, no number. Rule as the data show it, unless noted: active = inhibition above about 27%; inactive = the rest.

SMILES | UGM FP inh | GDH-TPI counter-1 | Rv3671c protease | FBA Mtb inh | Mtb FBA inh conf | GDH-TPI counter-2
CC(C)(C)S(=O)(=O)N1Cc2cc(CO)cc(CCO)c2[C@@H]1CCO | . | -2 | . | -1 | . | .
Cc1ccc(C(=O)N/N=C\c2ccccn2)cn1 | -2 | -1 | -2 | -2 | . | .
Cc1ccc(C(=O)NCCc2cccs2)cc1 | -1 | 13 | 1 | 1 | . | .
CC1(C)CC(=O)C2=C(C1)NC(=O)NC2c1ccccc1 (configuration not stated) | 7 | 1 | -6 | 4 | . | .
Cc1cc(OC(C)C(=O)NCC2CCC(C(=O)O)CC2)c2c(C)cc(=O)oc2c1 (configuration not stated) | 0 | 9 | -10 | 86* | 195* | 190*
CCCCNC(=O)COC(=O)c1cc2c(C)nn(-c3ccccc3)c2s1 | 0 | 14 | -5 | 29* | + | 178*
CC(C)n1ncc2c(C(=O)NCCc3ccc(S(N)(=O)=O)cc3)cc(C3CC3)nc21 | . | -2 | . | 28* | + | +
Fc1ccccc1/C=N/n1cnnc1 | 5 | -12 | 2 | 5 | . | .
COc1cccc(-c2cnc(C(O)c3cccc(F)c3)[nH]2)c1 (configuration not stated) | . | 3 | . | -3 | . | .
CCOc1cc(S(=O)(=O)N(CC)CC)c(OCC)cc1-n1cnnn1 | . | 10 | 4 | 28* | 193* | 137*
Cc1cc(=O)n2[nH]c(C(F)(F)F)c(-c3ccccc3)c2n1 | 0 | 1 | -9 | 64* | 165* | 135*
COCCCNC(=S)Nc1ccc2nc(N3CCOCC3)cc(C)c2c1 | 4 | 11 | -4 | 20 | . | .
CCc1nnc(NC(=O)c2sc3nc4c(cc3c2N)CCCCCC4)s1 | 0 | 13 | -1 | 61* | 7 | -7
COc1ccc(C(=O)OCC(=O)N(Cc2ccccc2)Cc2ccccc2)c(O)c1 | . | 9 | . | -3 | . | .
CCN(CC)CCCN(Cc1cc2cc3c(cc2[nH]c1=O)OCO3)C(=S)NCCCN(C)C | -1 | 22 | 0 | 20 | . | .
Cc1oc2cc3oc(=O)c(CC(=O)N[C@@H](C)C(=O)NC(Cc4ccc(Cl)cc4)C(=O)O)c(C)c3cc2c1C (some centres not stated) | -2 | 9 | -2 | 5 | . | .
COc1ccc2oc(C(=O)OCC(=O)Nc3ccc(C(=O)N(C)C)cc3)c(C)c2c1 | 0 | 9 | 9 | 28* | 44* | 44*
O=C(Nc1cccc(C(=O)O)c1)/C(=C\c1ccco1)NC(=O)c1ccc(Br)o1 | -1 | 20 | -1 | 0 | . | .
CCCCc1cc(=O)oc2cc(OCC(=O)NCc3ccccn3)ccc12 | -1 | 6 | 4 | 14 | . | .
Cc1cc(OCC(=O)NCc2cccnc2)c2c(C)cc(=O)oc2c1 | -2 | 12 | 2 | 68* | -6 | -6
Cc1ccc2c(c1)=NC(=O)/C(=C/c1c(O)[nH]c(=O)[nH]c1=O)C=2 | 1 | 1 | -23 | 35* | 95* | 65*
O=C(c1cccs1)N1CCC(c2nc3c(nnn3Cc3c(Cl)cccc3Cl)c(=O)[nH]2)CC1 | -1 | -3 | 4 | -3 | . | .
O=c1c2ccccc2ccc2ccccc12 | 2 | 14 | 1 | 6 | . | .
Cc1cc(S(=O)(=O)NCc2ccc3c(c2)OCO3)ccc1F | 0 | 7 | -11 | 87* | 74* | 96*
O=C(O)c1ccc(/C=N/NC(=O)c2cc(-c3cccs3)nc3ccccc23)cc1 | 2 | 24 | 4 | 31* | + | +
SMILES | UGM FP inh | GDH-TPI counter-1 | Rv3671c protease | FBA Mtb inh | Mtb FBA inh conf | GDH-TPI counter-2
C/C(O)=c1/cnc2nc3ccccc3n2c1=O | 0 | 24 | -5 | 30* | 24 | 21*
C[C@@H]1CN([C@H](C)CO)C(=O)CCCn2nncc2CO[C@H]1CN(C)S(=O)(=O)c1cccc(C#N)c1 | . | -2 | . | 5 | . | .
CCc1cc(=O)n2c([nH]c3ccccc32)c1C#N | 1 | 1 | -26 | 66* | 60* | 50*
COC(=O)C1=CN(c2cc(C)cc(C)c2)C=C(C(=O)OC)C1c1ccc(OC)c(O)c1 | 2 | 8 | -6 | 5 | . | .
COCCNC(=O)c1cccc(OC2CCN(Cc3ccc(OC(F)F)cc3)CC2)c1 | 0 | 7 | -3 | 5 | . | .
O=C(/C=C/c1ccc(O)c(O)c1)OC1C(O)CC(OC(=O)/C=C/c2ccc(O)c(O)c2)(C(=O)O)CC1O (configuration not stated) | 1 | 25 | -9 | -2 | . | .
CC1=C(C(=O)OCC2CCCO2)C(c2ccncc2)C2=C(CC(C)(C)CC2=O)N1 (configuration not stated) | 2 | -1 | 1 | 38* | 59* | 58*
OCCN1CCN(c2ncnc3c2ncn3[C@H]2CN(Cc3ccncc3)C[C@@H](CO)O2)CC1 | . | 4 | . | 3 | . | .
COc1ccc2oc(C(=O)OCC(=O)N(C)Cc3ccccc3)c(C)c2c1 | 0 | 2 | 2 | 31* | 158* | 168*
CCCc1cc(=O)oc2cc(OCC(=O)NCCCN3CCOCC3)ccc12 | 1 | 13 | 6 | 16 | . | .
CCOC(=O)/C(C#N)=C/c1c(N2CCN(c3ccc(OC)cc3)CC2)nc2c(C)cccn2c1=O | -1 | 9 | . | 0 | . | .
CC(=O)N[C@H]1[C@H](OC2CCCCC2)O[C@H](COC(C)=O)[C@@H](OC(C)=O)[C@@H]1OC(C)=O | -2 | -3 | 2 | 0 | . | .
COc1ccccc1/C=C/C(=O)OCC(=O)Nc1c(C)nn(-c2ccccc2)c1C | -4 | 6 | 3 | 12 | . | .
Cc1ccc2nc(-c3ccco3)c(Cc3ccccc3)n2c1 | . | . | . | 36* | 181* | 108*
CN(C)c1ccc(P(=O)(OC2CCCCC2)C(O)c2ccccn2)cc1 (configuration not stated) | -2 | 7 | 3 | 68* | 73* | 79*
c1ccc2c(c1)c1cccc3ccc4cccc2c4c31 | 0 | 21 | 4 | 55* | 75* | 64*
CC1(C)Cc2c(cnn2-c2ccccc2)C(=O)/C1=N\NC(=O)c1ccccc1N | 0 | 18 | -6 | 2 | . | .
Cc1cc(OCC(=O)NCc2ccncc2)c2c3c(c(=O)oc2c1)CCCC3 | -1 | 4 | 0 | 85* | 122* | 94*
COc1ccc2c(c1)sc1nc(=O)ccn12 | 0 | -12 | -6 | 49* | 117* | 106*
O=C(NCCO)c1ccc2[nH]c3ccccc3c2c1 | 0 | -11 | 0 | 35* | -2 | -4
Cc1ccc(OCC(=O)Nc2ccccc2C(=O)N2CCCC2)cc1 | 2 | -1 | -5 | 3 | . | .
COc1ccc2c(c1)oc(=O)c1c3ccccc3[nH]c21 | . | 15 | . | 15 | . | .
CCCC(=O)Nc1ccc(-c2nc3cc(C)ccc3o2)cc1 | 4 | 25 | -18 | 96* | 76* | 77*
CCOc1ccccc1C(=O)Oc1ccc2ccc(=O)oc2c1 | -3 | -9 | -6 | 66* | 83* | 81*

Bioassay records: PubChem BioAssay, several laboratories
